Sampled rows, rich in hits. Any-hit rate of the full collection: about 12%.
SARS PLP yeast: qHTS of Yeast-based Assay for SARS-CoV PLP; 0.19% of 330,000 active; AID 485353, 2010; Potency, µM (series often up to 32.9 µM), usual class: activators; S. cerevisiae expressing SARS-CoV PLpro, growth rescue; calls by dose curve; further: nearly all actives have a fitted effect of over 55% in size
Sm TGR inh: qHTS Assay for the Inhibitors of Schistosoma Mansoni Peroxiredoxins; purified TGR, DTNB reduction, TNB absorbance 405 nm; Potency, µM (doses to about 114 µM), hits mostly inhibitors; AID 485364, 2010; 3% of 360,000 active; further: nearly all actives have a fitted effect of over 60% in size
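TGR 20 nM + NADPH 100 uM (dispensed conc.), cpd preinc 15 min RT; start with NADPH (500 uM addition) then DTNB (15 mM addition). Kinetic TNB absorbance, 405 nm filter. Four-parameter Hill fit across titration.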
Pf growth 96h: Primary qHTS for delayed death inhibitors of the malarial parasite plastid, 96 hour incubation. AID 504834, 2011. P. falciparum luciferase reporter growth, 96 h. 6.9% of 320,000 active. Potency, µM (highest dose often 28.7 µM), most hits filed as inhibitors
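Compounds incubated with erythrocytes infected by luciferase-expressing P. falciparum (2% hematocrit, 0.05% parasitemia final) for 96 hours, 37 C in 5% CO2. Growth inhibition scored as decreased luciferase luminescence.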
Pf growth 48h: Primary qHTS for delayed death inhibitors of the malarial parasite plastid, 48 hour incubation | P. falciparum luciferase growth in erythrocytes, 48 h | Potency, µM (series often up to 28.7 µM), actives largely listed as inhibitors | 5.9% of 310,000 active
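Growth was read as firefly luciferase luminescence after a 48 h, 37 C, 5% CO2 exposure of compounds to reporter-bearing P. falciparum cultures (0.1% parasitemia, 2% hematocrit final) in Albumax-supplemented RPMI 1640.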
Hits are given with their value; – = inactive; ? = inconclusive; · = no result shown. Unless noted, the call rests on the fitted dose curve; in most records, active means well fitted curve in the direction sought with a large enough effect; inconclusive means small, poorly fitted or top-dose-only effect, or another doubt; inactive means no such curve, though single readings can be large; an effect the other way counts as inactive or inconclusive.

SMILES | SARS PLP yeast | Sm TGR inh | Pf growth 96h | Pf growth 48h
Cc1ccc(-n2nnnc2SCC(=O)Nc2ccccc2-c2ccccc2)cc1C | – | – | 4.65µM | –
CCC(=O)N1CCN(c2ccc(Cl)cc2NC(=O)Cc2ccc(Cl)cc2)CC1 | – | – | 13.1µM | ·
Cc1cccc(NC(=S)Nc2cccc(C)n2)n1 | – | – | 13µM | ?
O=C(CCC1CCN(C(=O)c2ccccc2Cl)CC1)NCc1ccc(F)cc1 | – | – | ? | ?
CCc1nc2ccccc2n1Cc1cc(=O)n2cc(C)ccc2n1 | – | – | 1.7µM | –
COc1ccc(NC(=O)Nc2cc(C(=O)O)ccc2N2CC3CC(C2)c2cccc(=O)n2C3)c(OC)c1 (stereo not drawn) | – | – | – | –
CN(C)c1ccc(C(C(=O)NCC2CCCO2)N(C(=O)c2snc(C(N)=O)c2N)c2ccccc2)cc1 (stereo not drawn) | – | – | – | 2.94µM
CCN(C(=O)CN1C(=O)S/C(=C\C=C\c2ccccc2)C1=O)C1CCS(=O)(=O)C1 (stereo not drawn) | – | – | 4.15µM | 7.38µM
Cc1ccc(NC(=O)CN2CCN(C3CCCCC3)C(=O)C2=O)cc1 | · | – | · | ·
CC1CCN(S(=O)(=O)c2ccc3c(c2)N(CC(=O)NCCc2ccc(Cl)cc2)C(=O)CO3)CC1 | · | – | · | ·
O=C(Nc1nc(-c2ccco2)c(-c2ccco2)s1)c1cnccn1 | – | 14µM | ? | ?
Cc1ccccc1NC(=O)c1c(C)oc2ccc(O)c(CN3CCOCC3)c12 | · | – | · | ·
COc1cc2c(cc1OC)C(c1cccs1)N(C(=O)c1ccncc1)CC2 (stereo not drawn) | – | – | ? | ?
CC1CCN(C(C)C(=O)Nc2cc(S(=O)(=O)N3CCCCC3)ccc2Cl)CC1 (stereo not drawn) | – | – | 9.3µM | 12µM
CCOc1ccc(N2C(=O)c3cccnc3C2Nc2ccc(OC)cc2)cc1 (stereo not drawn) | – | – | – | ?
COCCSc1nnc(NC(=O)C2CC(=O)N(CCc3ccc(F)cc3)C2)s1 (stereo not drawn) | – | – | ? | ?
c1cc(CNCCc2ccc3c(c2)OCO3)ccn1 | – | 44.7µM | 11.7µM | –
COc1ccc(OC)c(NC(=O)C2=C(C)Nc3ncnn3C2c2cccs2)c1 (stereo not drawn) | – | – | – | –
O=C(CNC1CC1)Nc1cc(C(F)(F)F)ccc1Cl | – | – | 1.47µM | 1.17µM
CN(C(=O)c1ccco1)c1nc(-c2ccc(Cl)cc2)cs1 | – | – | 6.6µM | –
Cc1ccc(S(=O)(=O)N2CCCCC2)cc1C(=O)N(CCc1ccccc1)Cc1ccccc1 | – | – | 9.3µM | 13µM
CNC(=S)N1CCN(S(=O)(=O)c2ccc3ccccc3c2)CC1 | – | – | – | –
COc1ccccc1N(C)S(=O)(=O)c1ccc(C(=O)NCc2ccc3c(c2)OCO3)cc1 | – | – | ? | 9.3µM
COc1ccccc1/C=C/C=N/n1c(-c2ccc(C)cc2)n[nH]c1=S | – | – | – | –
O=C(NCCn1ccc2ccccc21)c1cccc([N+](=O)[O-])c1 | – | – | – | –
SMILES | SARS PLP yeast | Sm TGR inh | Pf growth 96h | Pf growth 48h
CCN(CC(O)COCc1ccc(Cl)cc1)C1CCCCC1 (stereo not drawn) | – | – | ? | 10µM
CC(C)(C)c1cc(CN2CCN(CCO)CC2)cc(C(C)(C)C)c1O | – | 2.5µM | ? | –
CC(C)CCN(Cc1ccco1)C(=O)Cn1ncc2c([nH]c3ccccc32)c1=O | · | – | · | ·
Cc1ccc(C)c(N2CCN(S(=O)(=O)c3ccc(C4CCCCC4)cc3)CC2)c1 | · | – | · | ·
CCOC(=O)CN1C(=O)S/C(=C/c2ccc(C)o2)C1=O | – | 40µM | – | –
COc1ccccc1Nc1nc(-c2sc(NC(=O)c3ccccc3)nc2C)cs1 | – | – | ? | ?
NS(=O)(=O)c1ccc(CCNC(=O)CSc2nc3ccsc3c(=O)n2CCCCCC(=O)O)cc1 | – | – | – | –
O=C(CN(Cc1ccco1)Cc1cccs1)N1CCN(S(=O)(=O)c2cccc(F)c2)CC1 | – | 39.8µM | ? | 13.1µM
CCC(=O)N1c2ccccc2CC1C(=O)NCCCN1CCN(c2ccccc2)CC1 (stereo not drawn) | · | – | · | ·
COc1ccc(NC2CC(=O)N(C(C)C)C2=O)cc1 (stereo not drawn) | – | 7.9µM | – | –
Cc1ccc(S(=O)(=O)NCCc2cn3ccsc3n2)c(C)c1 | · | – | · | ·
O=C(CSc1nnc(-c2cccnc2)n1Cc1ccco1)c1ccccc1 | – | – | – | –
COC(=O)c1ccc(OC)c(CN2CCCN(Cc3ccc(C)cc3)S2(=O)=O)c1 | · | – | · | ·
COc1ccc(N2C(=NC(=O)C3CCCO3)SC3CS(=O)(=O)CC32)cc1 (stereo not drawn) | – | – | – | –
O=C(Nc1ccc(N2CCN(c3ncccc3C(F)(F)F)CC2)nc1)c1cccs1 | – | – | 2.33µM | 0.37µM
CC(NC(=O)CCC(=O)NC(C)C1COc2ccccc2O1)C1COc2ccccc2O1 (stereo not drawn) | – | – | – | –
COCCC1CCCCN1C(=O)c1ccc2nc(Cc3ccccc3F)oc2c1 (stereo not drawn) | – | – | – | ?
CC1CN(C(C)C)C(C)CC1OC(=O)c1ccccc1 (stereo not drawn) | – | – | – | –
COc1cc(OC)cc(-c2cc3ncccc3cn2)c1 | – | – | – | –
COc1ccccc1N1CCN(Cc2cnc3ccc(Cl)cn23)CC1 | – | – | ? | –
COc1ccc(C2Oc3ccccc3C3=C2C(c2cccs2)n2ncnc2N3)cc1 (stereo not drawn) | – | – | · | 8.28µM
Cc1cccc(C(=O)Nc2ccc(OCc3cc(=O)n4ccsc4n3)cc2)c1 | · | – | · | ·
Cc1cc2ccccc2n1CCNC(=O)c1ccc(S(=O)(=O)N2CCCCC2)cc1 | – | – | 1.7µM | 2.1µM
Cc1cc(=O)[nH]c(SCC(=O)Nc2c(C)n(C)n(-c3ccccc3)c2=O)c1C#N | – | – | – | –
Cc1ccc(OCc2nnc(SCC(=O)Nc3ccccc3C(C)C)o2)cc1 | · | – | · | ·
O=C1c2ccccc2NC(c2cccc([N+](=O)[O-])c2)N1O (stereo not drawn) | – | – | 8.3µM | ?
O=C(COC(=O)COc1ccccc1)NC1CCCC1 | – | – | – | –
Fc1ccc(Cn2nnnc2C(c2ccc(F)cc2)N2CC=C(c3ccc(F)cc3)CC2)cc1 (stereo not drawn) | – | – | 13.1µM | –
COc1ccc(S(=O)(=O)N2CCCCCC2)cc1 | – | – | · | –

Source: PubChem BioAssay (National Center for Advancing Translational Sciences (NCATS))
